The text below walks through data of PubChem BioAssay (NCI).

Test in all cases: NCI-60 one-dose screen, 48 h (100 = growth as untreated, 0 = no growth, -100 = all killed)
Common to all, as to details: 10 µM unless noted

Test [1] concerns T-47D breast.
Test [2] relates to MDA-MB-435 melanoma.
Test [3] deals with SW-620 colon.
Test [4] concerns MCF7 breast.
Test [5] deals with HCT-116 colon.
For test [6], the system named is HCC-2998 colon.
Test [7] relates to KM12 colon.
In test [8] the test system is BT-549 breast.

Each structure is given as a SMILES string. The panel holds about 83,000 compounds, 20% with a hit somewhere; the sample as a whole holds those more often.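 Treatment: one concentration, 48 hours, 96-well format. Scoring: percent growth, with anything below 10 considered active.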 Unmarked numbers belong to inactive results. Calls of active or inactive are those of the source.

In the case of `Cn1cc(-c2noc(-c3cn(C)c4ncc(F)cc34)n2)c2cc(Br)ccc21`, the growth is 25.2% in test [1]; 72.3% in test [2]; 57.3% in test [3]; 51.8% in test [4]; 32.7% in test [5]; 107% in test [6]. The growth in test [7] was 58.1%.
As for `Nc1nc(Nc2ccccc2)c2ncn(Cc3cc4c(cc3Br)OCO4)c2n1`, the growth was 72.3% in test [1]; -16.9% (active) in test [2]; 20.5% in test [3]; 12.4% in test [4]; 7.79% (active) in test [5]; 23% in test [6]. For the same compound, the growth in test [7] is 11.6%.
For the compound `CCOC(=O)C(=Cc1ccccc1[N+](=O)[O-])C(=O)OCC`, the growth in test [1] was 25.5%; in test [2] it was 15.6%; in test [3], 19.2%; in test [4], 10.4%; in test [5] it was 7.82% (active); in test [6], 48.3%. Besides, in test [7], the growth is -17.7% (active).
On to `CC(=O)n1cc(C=O)c2ccccc21`, for which the growth in test [1] is 98.8%; in test [8], 96.5%; in test [4], 94.8%; in test [5], 109%; in test [6] it was 100%; in test [7], 94%.
As for `CCN(CC)c1ccc(/C=C/C=C2\NC(=O)NC2=O)cc1`, the growth was 31.9% in test [1]; -5.48% (active) in test [2]; 31.2% in test [3]; 20.4% in test [4]; 10.1% in test [5]; 37.2% in test [6]. Besides, in test [7], the growth is 32.4%.
As for `Cc1ccc2c(c1)/C(=N\N=C/c1cn(C(C)C)c3ccccc13)C(=O)N2`, the growth in test [1] was 24.9%; in test [2], 18.8%; in test [3], 46.4%; in test [4], 8.52% (active); in test [5], 28.1%; in test [6], 49.4%. In addition, the growth in test [7] was 73.7%.
For `COc1cc2c(c(Br)c1N)-c1cc(Br)c(N)cc1C2=O`, the growth in test [1] is 18.4%; in test [8], 77.9%; in test [4], 3.68% (active); in test [5], 62.9%; in test [6], 52.1%; in test [7], 66.6%.
As for `CC(C)[C@H]1COC(=O)N1[C@@H]1C(=O)N([C@@H](CCC(=O)N2CCN(C3CCCC3)CC2)C(=O)N[C@@H]2CCCc3ccccc32)[C@@H]1/C=C/c1cccc(Cl)c1`, the growth is 61.4% in test [1]; 32.7% in test [2]; 61.9% in test [3]; 34.7% in test [4]; 32.7% in test [5]; 51.8% in test [6]. Further, the growth in test [7] is 48.8%.
Regarding `O=C(CSc1nccc(Nc2ccc(S(=O)(=O)Nc3ccccn3)cc2)n1)c1ccc(Cl)cc1`, the growth was 50.6% in test [1]; 118% in test [2]; 105% in test [3]; 91.4% in test [4]; 92.2% in test [5]; 106% in test [6]. Also, in test [7], the growth was 97.6%.
As to `Cn1cc(-c2noc(-c3cn(C)c4ncccc34)n2)c2cc(Cl)ccc21`, the growth in test [1] is 54.2%; in test [2], 87%; in test [3], 89%; in test [4] it was 62.1%; in test [5] it was 94.1%; in test [6], 99.8%. Further, in test [7], the growth is 103%.
On to `CCOc1cc(/C=N\NC(=O)N/N=C/c2ccc(O)c(OCC)c2)ccc1O`, for which the growth in test [1] was 29.5%; in test [2], -14.6% (active); in test [3], 20.9%; in test [4], 17.4%; in test [5] it was 24.8%; in test [6], 41%. In test [7], the growth is 21.2%.
As for `COc1ccc(-c2cc(-c3ccc(OC)c(OC)c3)nc(SCCCCCC(=O)NO)n2)cc1`, the growth in test [1] is -1.6% (active); in test [2], 40.7%; in test [3], 32.8%; in test [4] it was 54.4%; in test [5], 14.6%; in test [6] it was 86.7%. For the same compound, the growth in test [7] is 63.9%.
Take `Cc1cc(C)c(-c2cc(O)c(-c3c(C)cc(C)cc3C)cc2O)c(C)c1`: the growth in test [1] was 43%; in test [2], 2.34% (active); in test [3] it was 26.2%; in test [4], 21.7%; in test [5] it was 22.6%; in test [6] it was 45.8%. Further, the growth in test [7] is 23.9%.
Turning to `Cc1cc(C)c(O)c(CNCCCNCc2cc(C)cc(C)c2O)c1`, the growth in test [1] was 67.3%; in test [2], 2.52% (active); in test [3], 71.8%; in test [4], 38.2%; in test [5], 51.6%; in test [6] it was -51.4% (active). In addition, in test [7], the growth is 61.3%.
Turning to `CCN(CCO)CCC(=O)c1ccc([N+](=O)[O-])cc1`, the growth in test [1] is 90.6%; in test [2] it was 111%; in test [3] it was 113%; in test [4], 98.6%; in test [5], 112%; in test [6], 97.4%. The growth in test [7] was 102%.
Take `O=C(CCN1CCCCC1)c1ccc(Cl)cc1`: the growth is 92.6% in test [1]; 105% in test [2]; 103% in test [3]; 91.8% in test [4]; 96.7% in test [5]; 112% in test [6]. Besides, the growth in test [7] was 102%.
Take `C=C(C)[C@@H]1CC[C@]2(COCCCN)CC[C@]3(C)[C@H](CC[C@@H]4[C@@](C)(CCCNCCCN)[C@H](C(=C)C)CC[C@]43C)[C@@H]12`: the growth in test [1] is -60.6% [100 µM] (active); in test [8], -43.2% [100 µM] (active); in test [4] it was -47.9% [100 µM] (active); in test [5] it was -31.7% [100 µM] (active); in test [7], -62.5% [100 µM] (active).
Take `O=C1COCCN1c1ccc(NCc2cn(Cc3ccccc3)c3ccccc23)cc1`: the growth was 44.9% in test [1]; 97.9% in test [2]; 84.9% in test [3]; 63.9% in test [4]; 62.9% in test [5]; 105% in test [6]. Also, the growth in test [7] is 104%.
As to `N#Cc1ccc(-c2ccc(COc3ccc(CC4SC(=O)NC4=O)cc3)cc2)cc1` (centres undefined), the growth was 35.8% in test [1]; 45.4% in test [2]; 80.1% in test [3]; 38.1% in test [4]; 42.5% in test [5]; 83.2% in test [6]. The growth in test [7] was 61.9%.
Turning to `O=C(NCCCNC(=O)OCc1ccc2c(Br)cc(Br)c(O)c2n1)OCc1ccc2c(Br)cc(Br)c(O)c2n1`, the growth was -58.2% (active) in test [1]; -71.2% (active) in test [2]; -44.7% (active) in test [3]; -28.1% (active) in test [4]; -66% (active) in test [5]; -42.5% (active) in test [6]. The growth in test [7] was 7.57% (active).
As to `COc1cc(NCc2ccccc2O)c2ncccc2c1`, the growth in test [1] is 90.4%; in test [2], 103%; in test [3] it was 102%; in test [4], 95.2%; in test [5] it was 64%; in test [6], 108%. For the same compound, the growth in test [7] is 103%.
Take `Nc1nc(Cl)c2ncn(Cc3cc4c(cc3I)OCO4)c2n1`: the growth in test [1] is 30.9%; in test [2], 34.6%; in test [3], 18.3%; in test [4] it was 18.9%; in test [5], 16.7%; in test [6] it was 76.4%. Also, the growth in test [7] is 9.48% (active).
For `COC(=O)[C@@H](NC(=O)NC(=O)NC(=O)CI)C(C)C`, the growth in test [1] is 44.8%; in test [2], 90.5%; in test [3], 9.83% (active); in test [4], 59.9%; in test [5], 75%; in test [6], 113%. The growth in test [7] was 100%.
`CC(C)CCSC1=CC(=O)c2ccccc2C1=O`: the growth in test [1] is -41.4% (active); in test [2], 63.8%; in test [3], -16.7% (active); in test [4] it was 42.5%; in test [5] it was -100% (active); in test [6], 100%. In addition, the growth in test [7] was 92.1%.
Regarding `CCc1ccc(-c2ccc(COc3ccc(CC4SC(=O)NC4=O)cc3)cc2)cc1` (centres undefined), the growth in test [1] is 41%; in test [2] it was 57.9%; in test [3], 80.7%; in test [4], 59.1%; in test [5], 51%; in test [6] it was 89.6%. Further, the growth in test [7] is 64%.
For `COc1ccc2c(c1)C(C)Cc1c(ncnc1-n1cnc3ccccc31)N2C` (centres undefined), the growth in test [1] is 56.9%; in test [2], 0.335% (active); in test [3] it was 23.8%; in test [4], 18.6%; in test [5], 10.3%; in test [6], 25.4%. In addition, in test [7], the growth is 17.8%.
Take `CC1(C(=O)O)CCC(N)(C(=O)O)C1(C)C` (centres undefined): the growth was 98.4% in test [1]; 115% in test [2]; 108% in test [3]; 99.5% in test [4]; 110% in test [5]; 120% in test [6]. The growth in test [7] is 111%.
In the case of `O=C(NCCCCCCCNC(=O)OCc1ccc2c(Cl)cc(Cl)c(O)c2n1)OCc1ccc2c(Cl)cc(Cl)c(O)c2n1`, the growth in test [1] is -62.5% (active); in test [2], -86.4% (active); in test [3], -67.3% (active); in test [4] it was -30.2% (active); in test [5] it was -70% (active); in test [6], -75.8% (active). Moreover, the growth in test [7] is -82.4% (active).
Turning to `Cn1ncc2c(Nc3ccc(O)cc3)nc(Cl)nc21`, the growth is 106% in test [1]; 102% in test [2]; 118% in test [3]; 94% in test [4]; 108% in test [5]; 105% in test [6]. Also, the growth in test [7] is 106%.
In the case of `CCCCCn1sc(=O)n(Cc2ccc(CNC(=O)OCc3ccc4cccc(O)c4n3)cc2)c1=O`, the growth in test [1] was -47.3% (active); in test [2] it was -70.1% (active); in test [3], -48.5% (active); in test [4], 0.802% (active); in test [5], -76.9% (active); in test [6] it was 5.53% (active). Further, the growth in test [7] is 11.8%.
With `O=C(OCc1ccc2c(Cl)cc(Cl)c(O)c2n1)N1CCNCC1`, the growth was 29.9% in test [1]; 48.9% in test [2]; 26.2% in test [3]; 34.6% in test [4]; 27.5% in test [5]; 60.2% in test [6]. In test [7], the growth was 31.5%.
With `CCCCC(CCCCCC(CCCC)C1NC(C)Cc2cc(OC)c(OC)cc21)C1NC(C)Cc2cc(OC)c(OC)cc21` (centres undefined), the growth is -76.8% (active) in test [1]; -73.4% (active) in test [2]; -80.8% (active) in test [3]; -95.1% (active) in test [4]; -97.5% (active) in test [5]; -97.3% (active) in test [6]. Further, the growth in test [7] was -94.7% (active).
Turning to `O=C(NCc1ccc(Cn2c(=O)sn(-c3ccccc3)c2=O)cc1)OCc1ccc2c(Br)cc(Br)c(O)c2n1`, the growth is -49.8% (active) in test [1]; -77.6% (active) in test [2]; -50.2% (active) in test [3]; -29% (active) in test [4]; -71.8% (active) in test [5]; -80% (active) in test [6]. Besides, the growth in test [7] was -61.8% (active).
Consider `O=C(Nc1cc(F)cc2cccnc12)c1cnc(N2CCNCC2)cn1`, for which the growth in test [1] was 18%; in test [2], 77.3%; in test [3] it was 40.9%; in test [4] it was 10.2%; in test [5], 11%; in test [6] it was 85.6%. The growth in test [7] was 81.2%.
